Results reported in ChEMBL document CHEMBL3988442, “University of Dundee, Small-Polar-MMV Screening Library” (2021).
For some of these results: Results with a measured potency or affinity are listed apart.

Assays:
Design in all cases: scale not given: direction of the effect not stated beside the values
[1] = target: Protein translocase subunit SecA (Escherichia coli (strain K12)) (UniProt P10408); assay: Assay to Identify E. coli SecA ATPase Inhibitors; format: functional; conditions: 30 µM
[2] = target: T1, Ubiquitin-activating enzyme e1, putative (Leishmania donovani (strain BPK282A1)) (UniProt E9BSI1); assay: Leishmania donovani Ubiquitin Activating Enzyme (LdE1); format: functional; conditions: 30 µM
T1 sequence (whole entry): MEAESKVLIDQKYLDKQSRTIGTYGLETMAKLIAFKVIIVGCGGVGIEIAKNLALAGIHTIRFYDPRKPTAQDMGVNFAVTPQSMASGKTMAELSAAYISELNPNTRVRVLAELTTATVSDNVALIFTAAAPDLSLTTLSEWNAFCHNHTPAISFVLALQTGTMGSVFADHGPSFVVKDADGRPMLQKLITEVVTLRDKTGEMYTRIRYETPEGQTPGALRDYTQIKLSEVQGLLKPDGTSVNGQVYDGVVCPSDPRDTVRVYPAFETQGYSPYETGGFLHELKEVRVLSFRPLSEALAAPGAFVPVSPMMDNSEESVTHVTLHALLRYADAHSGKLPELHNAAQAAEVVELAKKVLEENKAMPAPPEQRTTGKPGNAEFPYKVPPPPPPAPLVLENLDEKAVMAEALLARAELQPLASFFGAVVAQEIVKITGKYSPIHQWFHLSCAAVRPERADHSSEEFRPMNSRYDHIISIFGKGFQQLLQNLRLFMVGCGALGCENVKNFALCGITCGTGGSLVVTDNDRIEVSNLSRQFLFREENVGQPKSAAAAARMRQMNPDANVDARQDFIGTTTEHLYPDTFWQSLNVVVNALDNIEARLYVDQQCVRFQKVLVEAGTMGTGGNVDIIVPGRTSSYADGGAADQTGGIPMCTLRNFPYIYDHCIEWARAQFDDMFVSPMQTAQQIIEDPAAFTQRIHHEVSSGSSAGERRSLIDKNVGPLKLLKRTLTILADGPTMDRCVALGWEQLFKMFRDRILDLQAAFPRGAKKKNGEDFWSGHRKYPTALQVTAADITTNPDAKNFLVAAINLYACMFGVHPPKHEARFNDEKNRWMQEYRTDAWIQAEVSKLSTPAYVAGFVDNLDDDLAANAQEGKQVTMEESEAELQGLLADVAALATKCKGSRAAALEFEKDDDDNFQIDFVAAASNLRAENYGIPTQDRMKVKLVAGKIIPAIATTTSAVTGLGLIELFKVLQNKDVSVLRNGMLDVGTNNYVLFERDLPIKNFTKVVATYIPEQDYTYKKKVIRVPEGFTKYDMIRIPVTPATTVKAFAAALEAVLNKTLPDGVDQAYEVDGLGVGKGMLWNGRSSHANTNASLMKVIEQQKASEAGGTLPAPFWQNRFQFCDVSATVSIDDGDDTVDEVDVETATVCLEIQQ

[3] = target: AMP-activated protein kinase, AMPK (Homo sapiens) (UniProt P54646+O43741+P54619+Q9UGJ0+Q9Y478+Q13131+Q9UGI9); assay: AMP-dependent Kinase enzyme assay. An in vitro enzyme assay that detects ADP turnover that is directly proportional to AMPK activity. This uses naive AMPK that is activated during the assay with MK-8722; format: functional; conditions: 30 µM
[4] = target: Sialic acid-binding Ig-like lectin 9 (Homo sapiens) (UniProt Q9Y336); assay: Hs-Siglec9 ALPHAscreen SOP 20170721; conditions: 10 µM
Trypanosoma cruzi = assay: Trypanosoma cruzi phosphomannomutase and mannose-1-phosphate guanylyltransferase assay; format: functional; conditions: 10 µM
[5] = target: T2, Arginase-2, mitochondrial (Homo sapiens) (UniProt P78540); assay: in vitro enzyme assay to detect the production of urea directly proportional to the activity of Arginase II; format: functional; conditions: 33.3 µM; also: in the data most compounds retested in dose-response had high values
T2 sequence (whole entry): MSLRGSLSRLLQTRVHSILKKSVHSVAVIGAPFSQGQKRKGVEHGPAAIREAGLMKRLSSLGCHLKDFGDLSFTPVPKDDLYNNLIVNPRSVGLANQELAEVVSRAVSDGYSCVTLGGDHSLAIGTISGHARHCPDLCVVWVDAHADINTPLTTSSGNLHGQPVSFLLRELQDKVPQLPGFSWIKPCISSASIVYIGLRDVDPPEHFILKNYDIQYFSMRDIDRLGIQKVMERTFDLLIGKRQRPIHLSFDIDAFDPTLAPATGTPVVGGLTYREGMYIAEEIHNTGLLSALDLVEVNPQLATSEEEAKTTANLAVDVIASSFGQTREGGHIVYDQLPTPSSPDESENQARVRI

[6] = target: T3, Proteasome subunit beta (Trypanosoma cruzi) (UniProt O96673); assay: Trypanosoma cruzi proteasome chymotrypsin-like activity (TcProtChymo) assay.; also: in the data most compounds retested in dose-response had high values; format: functional; conditions: 9.37 µM
T3 sequence (whole entry): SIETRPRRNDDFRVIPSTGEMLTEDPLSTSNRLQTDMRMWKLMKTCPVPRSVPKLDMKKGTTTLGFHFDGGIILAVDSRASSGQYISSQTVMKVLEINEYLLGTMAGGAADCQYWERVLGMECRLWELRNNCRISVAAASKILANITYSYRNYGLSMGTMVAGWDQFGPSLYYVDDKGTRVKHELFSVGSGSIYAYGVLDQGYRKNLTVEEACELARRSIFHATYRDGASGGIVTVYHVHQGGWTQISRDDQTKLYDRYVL

Homo sapiens = species: Homo sapiens; assay: To identify inhibition of the IFN signalling (Jak-Stat) pathway via expression of an eGFP reporter gene under the control of an IFN-stimulated response element (ISRE) containing MxA promoter.; format: functional; conditions: 30 µM
[7] = target: T4, Tyrosyl-tRNA synthetase, putative (Trypanosoma cruzi (strain CL Brener)) (UniProt Q4DSP6); assay: Trypanosoma cruzi tyrosyl tRNA synthetase (TcYRS) _High Tyrosine SOP; format: functional; conditions: 30 µM; also: in the data most compounds retested in dose-response had high values
T4 sequence (whole entry): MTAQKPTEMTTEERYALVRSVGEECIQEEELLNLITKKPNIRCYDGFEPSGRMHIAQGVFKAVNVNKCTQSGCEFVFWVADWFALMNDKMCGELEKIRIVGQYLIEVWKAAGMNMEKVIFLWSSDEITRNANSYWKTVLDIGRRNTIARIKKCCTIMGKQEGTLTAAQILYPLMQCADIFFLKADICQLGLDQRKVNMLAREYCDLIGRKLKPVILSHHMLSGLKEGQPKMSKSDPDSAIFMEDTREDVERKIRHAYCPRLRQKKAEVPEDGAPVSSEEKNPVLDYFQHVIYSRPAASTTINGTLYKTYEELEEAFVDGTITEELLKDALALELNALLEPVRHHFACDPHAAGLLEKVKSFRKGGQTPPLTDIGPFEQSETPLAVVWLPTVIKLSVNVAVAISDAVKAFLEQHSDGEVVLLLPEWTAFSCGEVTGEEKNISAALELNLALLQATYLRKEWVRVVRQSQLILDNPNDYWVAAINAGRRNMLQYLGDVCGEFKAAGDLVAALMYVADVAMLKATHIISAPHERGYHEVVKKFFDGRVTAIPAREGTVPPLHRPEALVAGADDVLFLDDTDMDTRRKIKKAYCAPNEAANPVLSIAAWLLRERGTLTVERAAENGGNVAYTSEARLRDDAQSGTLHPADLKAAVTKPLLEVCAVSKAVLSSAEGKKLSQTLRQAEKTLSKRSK

[8] = target: T4, Tyrosyl-tRNA synthetase, putative (Trypanosoma cruzi (strain CL Brener)); assay: Trypanosoma cruzi tyrosyl tRNA synthetase (TcYRS) SOP; format: functional; conditions: 30 µM
[9] = target: Chromo domain-containing protein 1 (Saccharomyces cerevisiae (strain ATCC 204508 / S288c) (Baker's yeast)) (UniProt P32657); assay: ScCHD-1 Enzyme Inhibition Assay; format: functional; conditions: 30 µM; also: in the data most compounds retested in dose-response had high values
Chromo domain-containing protein 1 (Saccharomyces cerevisiae (strain ATCC 204508 / S288c) (Baker's yeast)), sequence (P32657 whole entry, the tested form may be a part): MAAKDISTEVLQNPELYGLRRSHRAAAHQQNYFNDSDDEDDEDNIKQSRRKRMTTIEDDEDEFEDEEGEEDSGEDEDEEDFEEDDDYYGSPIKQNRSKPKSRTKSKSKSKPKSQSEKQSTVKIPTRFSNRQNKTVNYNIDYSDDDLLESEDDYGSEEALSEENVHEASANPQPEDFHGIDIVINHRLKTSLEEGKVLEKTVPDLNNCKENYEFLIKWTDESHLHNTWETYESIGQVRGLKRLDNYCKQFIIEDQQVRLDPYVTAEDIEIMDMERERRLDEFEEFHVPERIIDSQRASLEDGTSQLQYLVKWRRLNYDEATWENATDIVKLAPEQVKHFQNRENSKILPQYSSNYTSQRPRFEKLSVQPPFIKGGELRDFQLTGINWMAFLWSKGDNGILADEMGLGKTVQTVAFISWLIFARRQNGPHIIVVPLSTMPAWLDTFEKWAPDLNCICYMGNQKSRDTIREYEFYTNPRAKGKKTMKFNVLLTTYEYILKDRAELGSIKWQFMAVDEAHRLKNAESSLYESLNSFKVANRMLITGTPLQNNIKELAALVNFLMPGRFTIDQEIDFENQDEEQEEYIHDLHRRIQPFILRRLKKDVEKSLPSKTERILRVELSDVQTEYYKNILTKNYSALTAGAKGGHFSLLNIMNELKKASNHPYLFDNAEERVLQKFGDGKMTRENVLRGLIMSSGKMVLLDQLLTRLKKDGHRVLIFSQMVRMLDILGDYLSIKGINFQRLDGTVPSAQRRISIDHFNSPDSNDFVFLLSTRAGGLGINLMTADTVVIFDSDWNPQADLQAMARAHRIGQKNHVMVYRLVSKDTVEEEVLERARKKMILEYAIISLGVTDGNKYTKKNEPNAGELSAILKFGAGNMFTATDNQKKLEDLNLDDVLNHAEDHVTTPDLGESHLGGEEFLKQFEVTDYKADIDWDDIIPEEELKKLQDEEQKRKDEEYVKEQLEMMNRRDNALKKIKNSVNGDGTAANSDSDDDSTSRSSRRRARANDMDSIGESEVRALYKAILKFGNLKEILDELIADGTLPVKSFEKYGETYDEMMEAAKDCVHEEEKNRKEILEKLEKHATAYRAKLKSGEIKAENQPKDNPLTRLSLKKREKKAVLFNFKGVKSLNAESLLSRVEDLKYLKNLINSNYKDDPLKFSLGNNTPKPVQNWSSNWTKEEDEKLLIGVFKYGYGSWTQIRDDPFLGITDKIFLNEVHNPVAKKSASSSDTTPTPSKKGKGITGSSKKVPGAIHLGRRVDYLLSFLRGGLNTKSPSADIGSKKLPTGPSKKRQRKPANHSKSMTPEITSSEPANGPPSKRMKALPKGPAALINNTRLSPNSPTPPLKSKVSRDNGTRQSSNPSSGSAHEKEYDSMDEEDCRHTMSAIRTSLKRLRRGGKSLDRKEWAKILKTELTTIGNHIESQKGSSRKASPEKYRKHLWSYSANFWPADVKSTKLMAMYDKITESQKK

Protein translocase subunit SecA (Escherichia coli (strain K12)), sequence (P10408 whole entry): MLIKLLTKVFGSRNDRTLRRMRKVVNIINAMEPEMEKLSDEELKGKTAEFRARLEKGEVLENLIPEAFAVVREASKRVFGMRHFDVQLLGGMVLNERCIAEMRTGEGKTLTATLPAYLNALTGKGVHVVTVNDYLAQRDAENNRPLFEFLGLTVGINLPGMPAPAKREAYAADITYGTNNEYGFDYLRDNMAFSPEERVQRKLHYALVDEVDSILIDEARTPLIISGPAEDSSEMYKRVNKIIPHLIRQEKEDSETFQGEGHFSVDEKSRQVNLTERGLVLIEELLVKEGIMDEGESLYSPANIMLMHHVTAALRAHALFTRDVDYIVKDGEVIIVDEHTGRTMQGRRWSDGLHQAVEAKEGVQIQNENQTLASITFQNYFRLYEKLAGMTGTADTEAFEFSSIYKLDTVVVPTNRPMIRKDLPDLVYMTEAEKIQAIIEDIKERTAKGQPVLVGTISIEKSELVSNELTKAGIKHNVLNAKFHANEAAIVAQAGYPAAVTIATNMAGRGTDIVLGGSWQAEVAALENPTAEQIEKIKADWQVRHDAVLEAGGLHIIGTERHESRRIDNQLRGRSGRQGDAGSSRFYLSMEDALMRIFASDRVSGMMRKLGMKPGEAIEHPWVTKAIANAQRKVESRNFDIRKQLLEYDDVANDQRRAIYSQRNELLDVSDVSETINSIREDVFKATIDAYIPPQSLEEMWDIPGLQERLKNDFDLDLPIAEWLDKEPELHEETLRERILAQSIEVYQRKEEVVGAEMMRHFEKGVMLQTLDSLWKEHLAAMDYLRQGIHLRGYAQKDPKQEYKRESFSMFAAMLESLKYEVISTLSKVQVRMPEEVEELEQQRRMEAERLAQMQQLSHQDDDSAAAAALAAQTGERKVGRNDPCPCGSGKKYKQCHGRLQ
Sialic acid-binding Ig-like lectin 9 (Homo sapiens), sequence (Q9Y336 whole entry): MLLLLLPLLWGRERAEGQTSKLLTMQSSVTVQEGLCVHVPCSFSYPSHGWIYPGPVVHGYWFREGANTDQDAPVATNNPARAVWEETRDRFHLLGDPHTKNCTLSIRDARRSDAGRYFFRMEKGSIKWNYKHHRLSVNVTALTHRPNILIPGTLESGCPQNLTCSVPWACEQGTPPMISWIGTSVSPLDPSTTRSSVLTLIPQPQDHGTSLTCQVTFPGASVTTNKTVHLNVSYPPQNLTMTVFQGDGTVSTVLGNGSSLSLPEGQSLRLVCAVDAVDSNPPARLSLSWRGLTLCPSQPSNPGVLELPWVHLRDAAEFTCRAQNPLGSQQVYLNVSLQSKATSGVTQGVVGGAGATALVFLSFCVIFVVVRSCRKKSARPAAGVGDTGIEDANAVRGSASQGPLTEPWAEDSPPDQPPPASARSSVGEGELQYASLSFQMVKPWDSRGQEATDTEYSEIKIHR

SMILES	Percent Effect [1]	Percent Effect [2]	Percent Effect [3]	Percent Effect [4]	Percent Effect (Trypanosoma cruzi)	Percent Effect [5]	Percent Effect [6]	Percent Effect (Homo sapiens)	Percent Effect [7]	Percent Effect [8]	Percent Effect [9]
CN(CC1CCCCO1)C(=O)c1ccnc(OC2CCC2)c1 (configuration not stated)	3.17%	0%	-6.16%	1.71%	6.18%	10.9%	8.62%	29.6%	-1.59%	0%	-2.67%
CCc1nc(CC(=O)N2CCn3c(nnc3C(C)C)C2)cs1	-3.31%	0%	1.23%	1.14%	3.95%	-1.92%	3.68%	-11.4%	2.45%	12.2%	-11%
CC(C)c1nc(N2CC(N3CCCCC3C)C2)c2cnn(C)c2n1 (configuration not stated)	-7.05%	-2.74%	-1.43%	-2.38%	-7.14%	-2%	4.54%	4.43%	-3.12%	8.64%	-2.78%
O=C1C(NS(=O)(=O)c2cc(F)cc(F)c2)CCN1Cc1ccccc1 (configuration not stated)	-4.38%	12.7%	-1.14%	-3.2%	6.52%	1.52%	13.7%	0.58%	6.4%	1.27%	-7.02%
CCN(C(=O)CN(C)C(c1cccc(F)c1)c1ccccn1)C1CC1 (configuration not stated)	-1.83%	-5.2%	-4.08%	9.51%	6.74%	-2.49%	2.37%	4.69%	6.8%	7.32%	-10.2%
Cn1ccc(C(=O)N2CCCC(n3cncn3)C2)cc1=O (configuration not stated)	-7.5%	10.4%	-3.42%	0.542%	5.97%	-6.11%	11.9%	-3.24%	3.81%	9.41%	-18.8%
Cn1cnc2c1CCN(CCCOc1ccc(C#N)cc1)C2	-7.51%	2.53%	-0.357%	-0.18%	-2.93%	-1.14%	5.98%	20.4%	-0.493%	-1.27%	-3.4%
CN(CCc1ccccc1)Cc1cc(C(=O)N2CCN(C)C(=O)C2)no1	-3.15%	19.2%	-1.8%	11%	1.19%	-6.79%	19.3%	5.79%	7.29%	23.5%	-7.74%
COc1ccc(Oc2cncc(C3CCCN3C(C)=O)n2)cc1 (configuration not stated)	-0.946%	12.2%	4.91%	-7.65%	-3.56%	0.696%	9.36%	15.2%	0%	3.9%	-11.7%
Cn1cc(CNC2CCCN(Cc3noc(C4CC4)n3)C2)cn1 (configuration not stated)	-1.45%	13.2%	1.88%	-6.33%	-4.51%	5.75%	18.7%	28.1%	2.45%	12.2%	-11.8%
CCc1cnc2c(c1Nc1ccc(OC)cc1)c(=O)n(C)c(=O)n2C	-1.52%	18.2%	0.437%	-14.7%	2.66%	-41.9%	8.88%	11.4%	4.23%	8.97%	-11.2%
CCCSCC(=O)Nc1ncn(CC(=O)NCc2ccccc2)n1	-2.05%	8%	-1.58%	7.45%	3.6%	13.5%	12.9%	4.31%	6.01%	16.1%	-6.22%
CCCC1(CO)CCCN(c2ncccc2F)C1 (configuration not stated)	-0.789%	5.41%	-4.77%	3.77%	-1.16%	-2.38%	14.8%	10.4%	5.82%	12.2%	-3.22%
COc1c(C(=O)NCc2cccnc2)nnn1Cc1ccc(C)cc1	-1.69%	1.33%	1.61%	3.68%	-4.13%	1.23%	4.25%	5.48%	1.06%	2.56%	0.167%
Cc1nc(C)n(C2CCCN(C(=O)CCCOc3ccccc3)C2)n1 (configuration not stated)	-1.32%	0%	6.84%	4.93%	1.5%	-2.85%	-1.18%	-22.8%	2.91%	9.76%	-5.8%
O=C1CN(Cc2nnc(-c3ccc(Br)o3)o2)CCN1	-0.248%	4.17%	-1.21%	-1.55%	0.486%	1.32%	21.2%	-4.7%	7.37%	0%	-3.99%
CCNS(=O)(=O)c1ccc(C)c(C(=O)N(C)Cc2ccco2)c1	-2.78%	-4.17%	4.21%	0.221%	-1.65%	0.442%	13%	-0.366%	-27.4%	-2.56%	2.86%
